HTT cytoprotect: qHTS Multiplex Assay to Identify Dual Action Probes in a Cell Model of Huntington: Cytoprotection (ATP); 0.14% of 230,000 active; Potency, µM (series often up to 56.4 µM), for inactives: cytoprotection (ATP increase), usual class: activators; PC12 HTT-Q103 induced, cytoprotection, ATP luminescence, 40 h; AID 1471, 2008; further: % of control where 0% means no effect; nearly all actives have a fitted effect of over 45% in size
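Stable PC12 Q103-GFP cells in serum-supplemented, phenol red-free DMEM; induction by tebufenozide at 100 nM final; compound dose series; cell viability quantified luminescently from ATP.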
KinaseGlo FLuc: Counterscreen for Luciferase (Kinase-Glo TM) Inhibition | Luciferin 4-monooxygenase (Photuris pensylvanica), Q27757 | Kinase-Glo luciferase, ATP luminescence, 8 min | Potency, µM (titrated, usually from 38.3 µM), for the others: top-dose activity change, negative = inhibition, most hits filed as inhibitors | 0.28% of 200,000 active | AID 1379, 2008; further: on the % scale 0 is the no-effect control and ±100 the full control effect; nearly all actives have a fitted effect of over 60% in size
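Recombinant Kinase-Glo luciferase, 10 uM ATP (linear range), luciferin; imidazole pH 7.2 / KCl / MgCl2 / Tween / BSA buffer; 8 min RT; luminescence.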
HttQ103 aggreg: qHTS Multiplex Assay to Identify Dual Action Probes in a Cell Model of Huntington: Aggregate Formation (GFP) | PC12 HttQ103-GFP aggregates, Acumen cytometry, 40 h | Potency, µM (doses to about 46.1 µM), for the others: top-dose activity change, negative = inhibition, usual class: inhibitors | 1.1% of 220,000 active | AID 1688, 2009; further: on the % scale 0 is the no-effect control and ±100 the full control effect; nearly all actives have a fitted effect of over 60% in size
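Multiplexed with ATP-based cell death, this channel scores GFP aggregates in PC12 cells expressing inducible HTTex1-Q103-GFP. Induction used 100 nM tebufenozide; compounds were tested in concentration series.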
ALDH1A1 block: qHTS Assay for Inhibitors of Aldehyde Dehydrogenase 1 (ALDH1A1) | Aldehyde dehydrogenase 1A1 (Homo sapiens), P00352 | Purified ALDH1A1, NADH fluorescence, propionaldehyde substrate | Potency, µM (top dose mostly 75.3 µM), inactives show at the top dose activity, negative = inhibition, most hits filed as inhibitors | 7.3% of 220,000 active | AID 1030, 2008; active means well fitted inhibition curve with a large enough effect, not every such curve was filed as active; inconclusive means small, poorly fitted or top-dose-only effect, or another doubt; inactive means no such curve, though single readings can be large or run the other way;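 further: plate controls were no enzyme wells and a reference inhibitor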
Target sequence (P00352 whole entry, looked up): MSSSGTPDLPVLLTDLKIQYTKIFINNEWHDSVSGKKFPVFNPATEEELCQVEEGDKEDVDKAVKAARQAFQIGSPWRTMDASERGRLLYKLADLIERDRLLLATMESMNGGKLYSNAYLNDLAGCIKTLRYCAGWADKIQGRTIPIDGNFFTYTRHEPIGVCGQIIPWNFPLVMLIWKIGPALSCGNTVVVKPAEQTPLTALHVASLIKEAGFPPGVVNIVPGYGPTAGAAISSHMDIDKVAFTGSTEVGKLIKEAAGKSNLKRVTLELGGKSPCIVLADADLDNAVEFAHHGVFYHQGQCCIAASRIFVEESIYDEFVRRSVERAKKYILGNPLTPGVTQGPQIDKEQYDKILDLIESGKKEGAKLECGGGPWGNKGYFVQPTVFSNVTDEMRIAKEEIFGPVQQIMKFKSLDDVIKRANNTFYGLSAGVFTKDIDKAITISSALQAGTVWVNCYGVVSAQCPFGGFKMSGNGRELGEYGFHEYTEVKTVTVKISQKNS
Lamin A splicing: qHTS Assay for Modulators of Lamin A Splicing; HeLa LMNA splicing GFP/RFP minigene ratio, 48 h; Potency, µM (titrated, usually from 46.1 µM), inactives show at the top dose ratio change, negative = inhibition, hits mostly inhibitors; 0.01% of 200,000 active; AID 1487, 2009; active means well fitted inhibition curve with a large enough effect in the signal ratio, with a control signal flat, not every such curve was filed as active; inconclusive means small, poorly fitted or top-dose-only effect, or effect the other way, or a change in a side signal; the % refers to the signal ratio; further: on the % scale 0 is the no-effect control and ±100 the full control effect
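Read-out is the ratio of GFP to DsRed2 object intensity, acquired by 488 nm laser-scanning cytometry on HeLa lamin A-EGFP minigene reporter cells. Compound incubation 48 hrs at 37 °C in Opti-MEM with 2% FBS; DMSO 0.5% final.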
HPGD inh: qHTS Assay for Inhibitors of HPGD (15-Hydroxyprostaglandin Dehydrogenase); 15-hydroxyprostaglandin dehydrogenase [NAD(+)] (Homo sapiens), P15428; purified HPGD, NADH fluorescence kinetic, PGE2 substrate; Potency, µM, for the others: at the highest dose activity change, negative = inhibition, hits mostly inhibitors; 4.3% of 150,000 active; AID 894, 2007; active means well fitted inhibition curve with a large enough effect, not every such curve was filed as active; inconclusive means small, poorly fitted or top-dose-only effect, or another doubt; inactive means no such curve, though single readings can be large or run the other way; further: on the % scale 0 is the no-effect control and ±100 the full control effect
Target sequence (P15428 whole entry, looked up): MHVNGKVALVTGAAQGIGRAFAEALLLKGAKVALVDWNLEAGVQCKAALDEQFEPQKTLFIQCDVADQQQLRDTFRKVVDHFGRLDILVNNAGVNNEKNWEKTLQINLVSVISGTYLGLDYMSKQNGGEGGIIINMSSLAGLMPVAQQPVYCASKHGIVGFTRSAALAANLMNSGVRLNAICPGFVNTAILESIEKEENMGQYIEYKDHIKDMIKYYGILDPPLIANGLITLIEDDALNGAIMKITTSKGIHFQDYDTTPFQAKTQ
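NADH formation kinetics: reaction with 30 uM PGE2 and 1 mM NAD+ (final), 20 nM enzyme, Tris-HCl pH 8 with Tween 20, after 15 min compound preincubation at room temperature. Fluorescence change, last versus first of five reads.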
Numbers without * were called inactive; ? = inconclusive; / = not tested or not shown; [ ] = another dose, or the depositor's remark. Compounds with a hit are over-represented: about 9% of the library has one in this group of screens. Unless noted, the call rests on the fitted dose curve; in most records, active means well fitted curve in the direction sought with a large enough effect; inconclusive means small, poorly fitted or top-dose-only effect, or another doubt; inactive means no such curve, though single readings can be large; an effect the other way counts as inactive or inconclusive. Potency means the concentration at half of the fitted maximal effect.

SMILES | HTT cytoprotect | KinaseGlo FLuc | HttQ103 aggreg | ALDH1A1 block | Lamin A splicing | HPGD inh
CCOCC(=O)N1CCN(c2ccc([N+](=O)[O-])cc2)CC1 | 18%[10 µM] | / | ? | 22µM* | -10% | /
Cc1ccc(S(=O)(=O)NCC(=O)N(CC(=O)NCc2ccco2)Cc2ccco2)cc1 | 4%[10 µM] | -6% | 16%[9.22 µM] | 8.9µM* | -18%[46 µM] | /
CCOC(=O)c1c(C)[nH]c(C)c1C(=O)CSc1nc2ccccc2c(=O)n1-c1ccccc1C | 2%[10 µM] | -2% | -31% | 20µM* | -7% | -8%
Cc1cccc(NC(=S)N/C(=N/S(=O)(=O)c2ccccc2)c2ccccc2)c1 | -17% | 3% | 10% | 22µM* | -3% | ?
O=C(CNc1cccc2ccccc12)N/N=C/C=C/c1ccco1 | 20% | -5% | 9% | ? | / | /
COCc1cc(=O)[nH]c(SCCS(=O)(=O)c2ccc(C)cc2)n1 | 4%[10 µM] | / | -5%[9.22 µM] | 0.79µM* | / | /
O=C(CSc1nnnn1-c1ccccc1)NC1CCCc2ccccc21 (configuration not stated) | 12%[10 µM] | / | ? | 10µM* | -1% | /
Cc1cccc(N2C(=O)CSC2c2cccnc2)c1 (configuration not stated) | 16% | 15% | 0% | -12% | 2% | 6%
COc1cccc(-n2nnnc2S(C)(=O)=O)c1 | -120% | 4% | 2.5µM* | 1.3µM* | ? | 20µM*
CCN(CC)S(=O)(=O)c1ccc2oc(C(=O)N3CCc4ccccc4C3)c(C)c2c1 | 31%[10 µM] | 0% | ? | ? | ? | 28µM*
Cc1ccc(CSC(N)=Nc2ccccc2)cc1C | -1%[10 µM] | -3%[7.66 µM] | / | 9%[13.5 µM] | / | -10%
O=C(CCCSc1nc(-c2ccco2)cc(C(F)(F)F)n1)Nc1ccc2c(c1)OCO2 | -18%[10 µM] | 1% | -12% | 16µM* | ? | 20µM*
Cn1c2c(c(=O)n(C)c1=O)C(C(F)(F)F)(C(F)(F)F)N=C(C1CCCCC1)N2 | / | 1% | ? | 7% | 15% | -1%
CCOc1cccc(/C=N/NC(=S)Nc2ccccc2[N+](=O)[O-])c1O | -119% | -1% | -29% | 2% | ? | /
CCc1ccc(-n2c(=O)c3ccccc3n(CC(=O)C(C)(C)C)c2=O)cc1 | 5% | 2% | -12%[9.22 µM] | 5% | -4%[46 µM] | /
CCOc1ccccc1C(=O)Nc1nnc(C(C)C)s1 | -18% | -1% | -4% | 1.3µM* | -8% | -12%
N#C/C(=C\c1cn[nH]c1-c1ccc(Cl)cc1)C(=O)NC1CC1 | / | -2% | -5% | 2% | ? | -6%
NC(=O)c1ccc[n+](CC(=O)c2ccccc2)c1 | 0%[10 µM] | / | 31%[9.22 µM] | / | / | /
O=C(O)CSc1nc2c(cnn2-c2ccccc2)c(=O)n1-c1ccc(Br)cc1 | / | -2% | 7% | -6% | -6% | 14µM*
O=C1CN2NC(=S)N(c3ccc(Cl)cc3)C2=CN1c1ccc(Cl)cc1 | 26% | -1% | -1%[9.22 µM] | -1% | ? | /
CC1(C)CC(CC(=O)Nc2ccccn2)C(=O)O1 (configuration not stated) | 11% | 0% | 13% | 0% | -7% | -5%
OCCN1CCN(C(=S)c2ccc(Br)cc2)CC1 | 3% | -2% | 10% | 6% | 3% | -9%
COc1ccc(C2C(C(C)=O)=C(O)C(=O)N2c2cccnc2)c(OC)c1 (configuration not stated) | -15%[0.074 µM] | 0% | -9% | 32µM* | -10% | ?
CCN1C(=O)CSc2ccc(C(=O)OC)cc21 | -5% | 2% | 2% | 1% | -6% | 4%
Cc1cccc(NNC(N)=S)c1 | -6% | 6% | 6%[9.22 µM] | 8.9µM* | / | /
SMILES | HTT cytoprotect | KinaseGlo FLuc | HttQ103 aggreg | ALDH1A1 block | Lamin A splicing | HPGD inh
Cc1nc(N2CCC(C)CC2)c2c(C)c(C(=O)Nc3ccc(C)c(F)c3)sc2n1 | -52%[1.9 µM] | 2% | -16% | 18% | / | /
CCOC(=O)C1=C(C)NC(C)=C(C(=O)OCC)C1C(=O)OCC(=O)N1CCCCC1CC (configuration not stated) | 1% | 0% | 1% | -13% | -4% | -19%
COC(=O)NNC(=O)COc1ccc2ccccc2c1Br | -11%[10 µM] | -3% | 18% | -1% | -2% | 16µM*
COc1ccc2ccccc2c1/C=C\C(=O)c1ccccc1 | -6%[10 µM] | -4%[7.66 µM] | / | 1%[13.5 µM] | / | -2%
COc1ccc2nc(NC(=O)c3ccoc3C)sc2c1 | -16%[10 µM] | 3.2µM* | 8% | ? | -4% | ?
CCCOc1cccc(C(=O)NC(=S)Nc2ccccc2)c1 | 8%[10 µM] | 1% | 22% | 18µM* | ? | -20%
COC(=O)CNc1nc(C2CC2)nc2c1nnn2Cc1ccccc1Cl | -13%[10 µM] | 1% | 7% | 1.6µM* | -8% | 1%
CCOC(=O)CC1(c2ccc(OC)c(OC)c2)C(=O)c2ccccc2C1=O | -13%[10 µM] | / | -13%[9.22 µM] | 22% | / | /
O=C(CN1C(=O)C2CC=CCC2C1=O)NCC(=O)Nc1ccc(F)c(F)c1F (configuration not stated) | -16% | 1% | -7% | -5% | -4%[46 µM] | /
c1ccc(-c2nn3nnnc3c3ccccc23)cc1 | -7%[10 µM] | -2% | -18% | 3% | -12% | -12%
COc1ccc(Cl)cc1NC(=O)CSc1nnc(CNC(=O)c2ccco2)o1 | -18% | 10% | -8% | -3% | / | /
Cc1ccccc1-n1sc2cc(F)ccc2c1=O | 8%[1.9 µM] | -8% | ? | 0.56µM* | ? | /
COc1ccc(CCNC(=O)C(=O)NCCOc2ccccc2)cc1OC | 23%[10 µM] | 4% | -2% | 4µM* | 1% | -15%
Clc1ccc(NCn2cncn2)nc1 | -2% | -5% | 12% | 19µM* | -1% | ?
CCC(=O)N1CC2(CC(c3cccc([N+](=O)[O-])c3)=NO2)C[C@H]1C(=O)NCC(N)=O (some centres not stated) | 0% | 0% | 24% | 2% | 16% | -14%
Nc1ccc(Nc2nc(-c3ccncc3)cs2)cc1 | -23% | -4% | ? | 22µM* | ? | -8%
O=C1C(=C2CCCCC2)SC(=S)N1Cc1ccco1 | -26% | -2% | 13% | 18µM* | -13% | ?
COc1ccc(S(=O)(=O)Nc2cc(Cl)ccc2OC)cc1 | -26%[10 µM] | -9% | -12% | 4% | ? | -18%
CC(C)n1c(=S)[nH]c2scc(-c3cccs3)c2c1=O | -6%[10 µM] | / | 7%[9.22 µM] | 13µM* | / | /
